Source: PubChem BioAssay (The Scripps Research Institute Molecular Screening Center)
DAX1 inh-1 = DAX1 (NR0B1) inhibitors, primary screen, cell-based, HEK293, Gal4-DAX1, luciferase luminescence; HEK293 Gal4-DAX1 luciferase reporter; Nuclear receptor subfamily 0 group B member 1 (Homo sapiens), P51843; AID 504766, 2011; actives 0.99% (n = 340,000); inhibition, % at 6.75 µM;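 active means inhibition above the mean over all tested compounds plus 3 SD, cut at about 4.2% in these data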;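 further: 0% = DAX1-transfected cells with DMSO and 100% = empty-vector control cells with DMSO; inhibition shows as a rise in luminescence from relieved DAX1 repression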
Target sequence (P51843 207-470 limits assumed): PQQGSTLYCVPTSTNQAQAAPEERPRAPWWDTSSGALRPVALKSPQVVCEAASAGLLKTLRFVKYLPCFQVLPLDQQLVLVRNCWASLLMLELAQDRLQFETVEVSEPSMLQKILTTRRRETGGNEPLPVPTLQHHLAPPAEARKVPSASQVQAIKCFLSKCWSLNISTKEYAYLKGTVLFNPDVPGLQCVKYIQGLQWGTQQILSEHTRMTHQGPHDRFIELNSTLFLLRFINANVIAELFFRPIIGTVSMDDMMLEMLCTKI
hcDAF-12 act = H. contortus DAF-12 nuclear receptor activators, primary screen, cell-based, luminescence, HEK293, lit1-tk-luc reporter; HEK293 hcDAF-12 lit1-tk-luc reporter; 0% DMSO, 100% Δ7-dafachronic acid; activation, % at 6.8 µM; actives 1.4% (n = 370,000); AID 652067, 2013;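 active means activation above the mean of all tested compounds plus 3 SD, cut at about 5.5% in these data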;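 further: 100% = response to 3 µM Δ7-dafachronic acid high control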
hgDAF12 agonist = H. glycines DAF-12 receptor agonists, primary screen, cell-based, luminescence, HEK293, GAL4 fusion, UAS-luciferase. activation, % at 6.8 µM. actives 1.8% (n = 370,000). Nuclear hormone receptor DAF-12 (Heterodera glycines), GAL4 fusion. HEK293 GAL4-hgDAF12 UAS-luciferase reporter, agonist luminescence; normalized to butyrate control. AID 687014, 2013;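 active means activation above a cutoff set at the mean of all screened compounds plus 3 SD, cut at about 10% in these data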;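 further: 0% = DMSO wells and 100% = sodium butyrate wells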
DAX1 inh-2 = DAX1 (NR0B1) inhibitors on StAR promoter, primary screen, cell-based, luminescence, SF-1 (NR5A1), full-length DAX-1 | HEK293T StAR-luciferase reporter, SF-1/DAX-1 repression relief | inhibition, % at 6.8 µM | actives 1.1% (n = 370,000) | AID 652010, 2013;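 active means inhibition above the mean over all tested compounds plus 3 SD, cut at about 3.6% in these data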;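 further: 0% = DAX-1 cells with DMSO and 100% = cells lacking DAX-1 with DMSO; higher inhibition means more luminescence from relief of DAX-1 repression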
ssDAF12 agonist = S. stercoralis DAF-12 nuclear receptor activators, primary screen, cell-based, luminescence, HEK293, GRIP1 co-expression, lit1-tk-luc; activation, % at 6.8 µM; actives 1% (n = 370,000); Nuclear hormone receptor DAF-12 (Strongyloides stercoralis); AID 652126, 2013; HEK293 ssDAF-12/GRIP1 lit1-tk-luc reporter; % of 3 µM dafachronic acid response;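 active means activation above the mean over all tested compounds plus 3 SD, cut at about 0.9% in these data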;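 further: 0% = DMSO-only wells and 100% = 3 µM delta7-dafachronic acid wells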
AHR activator = AHR activators, primary screen, cell-based, luminescence, luciferase reporter, human | actives 2.5% (n = 320,000) | AHR-responsive luciferase reporter cells | activation, % at 5 µM | Aryl hydrocarbon receptor (Homo sapiens), P35869 | AID 2796, 2010; in the data active means activation above about 47%;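 further: 0% = vehicle wells and 100% = reference agonist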
AHR act confirm = AHR activators, confirmation, cell-based, luminescence, luciferase reporter, human. human cells, AHR-responsive luciferase reporter. activation, % at 9 µM. shares compounds with AHR activator. actives 87% (n = 2,300); in the data active means activation above about 49%;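 further: HepG2 hepatoma cells carrying a DRE-driven firefly luciferase reporter; 0% = vehicle wells and 100% = reference agonist wells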
PXR act counter = human PXR activators, counter-screen for AHR activator project, cell-based, luciferase luminescence; shares compounds with AHR activator; cell-based PXR reporter; activation, % at 11.6 µM; actives 88% (n = 2,300); AID 434939, 2010; in the data active means activation above about 11%;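 further: human hepatoma DPX-2 cells expressing full-length human PXR; 0% = DMSO and 100% = reference agonist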
Target sequence (O75469 whole entry, looked up): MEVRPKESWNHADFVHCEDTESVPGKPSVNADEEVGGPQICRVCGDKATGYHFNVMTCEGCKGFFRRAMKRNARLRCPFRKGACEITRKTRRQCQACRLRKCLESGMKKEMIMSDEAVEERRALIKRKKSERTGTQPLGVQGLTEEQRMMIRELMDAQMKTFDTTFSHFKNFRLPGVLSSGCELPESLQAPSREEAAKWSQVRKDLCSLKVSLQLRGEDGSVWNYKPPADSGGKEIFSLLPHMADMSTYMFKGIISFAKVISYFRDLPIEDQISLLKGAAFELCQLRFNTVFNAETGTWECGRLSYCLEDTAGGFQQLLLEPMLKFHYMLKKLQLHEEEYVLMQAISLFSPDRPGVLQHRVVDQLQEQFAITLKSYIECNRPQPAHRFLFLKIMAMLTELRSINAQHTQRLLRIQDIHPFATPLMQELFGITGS
Starred values were filed as active, the others as inactive; nt = no result given. Shown are actives, neighbours in structure and some others; about 5.7% of the full set was active somewhere.

SMILES	DAX1 inh-1	hcDAF-12 act	hgDAF12 agonist	DAX1 inh-2	ssDAF12 agonist	AHR activator	AHR act confirm	PXR act counter
O=C(c1ccco1)N1CCN(C(=O)c2ccco2)CC1	nt	-2.1	0.0	1.1	-0.8	nt	nt	nt
Nc1ccc(Br)c2c1C(=O)c1ccccc1C2=O	nt	nt	nt	nt	nt	95.3*	57.8*	16.4*
O=c1oc(-c2cccs2)nc2sc3c(c12)CCCCC3	0.5	-0.4	-2.1	0.7	-1.3	3.5	nt	nt
CC(NC(=O)NC(N)=O)(C(F)(F)F)C(F)(F)F	5.5*	-2.5	2.0	-0.2	-1.2	-3.9	nt	nt
Cc1cc(C)n(-c2nc3c(c(=O)[nH]c(=O)n3C)n2CCc2ccccc2)n1	-0.2	-2.1	0.6	-0.7	-1.7	132.7*	84.3*	67.4*
CC(C)c1ccc(NC(=O)CSc2nc(=O)n(CCN3CCOCC3)c3c2CCC3)cc1	0.6	-2.0	0.0	1.2	-1.1	6.4	nt	nt
CSCc1c(C(=O)Nc2ccc3c(c2)OCO3)oc2ccccc12	-0.5	2.6	1.0	0.4	-0.5	91.5*	109.2*	44.5*
Cc1nc(-c2nc(C(=O)NNS(C)(=O)=O)cs2)cs1	-0.8	-0.9	-0.9	-0.1	-1.6	4.3	nt	nt
COc1ccc(-c2[nH]c(-c3ccc(C)cc3)nc2SCC(=O)NC2CCCC2)cc1	0.3	-1.0	-3.9	0.0	0.0	104.2*	88.5*	85.9*
OCC[C@@H]1C[C@H](O)[C@@H](O)[C@@]2(CCc3ccccc3O2)O1	0.2	0.1	-1.3	-0.1	-0.6	3.4	nt	nt
CCOc1ccccc1C(=O)Nc1cccc2ccccc12	1.6	-2.4	-1.0	-0.5	-1.4	88.0*	62.9*	34.1*
COC(=O)C1CCN(C(=O)COC(=O)c2oc3ccc(OC)cc3c2C)CC1	0.1	-1.3	1.6	-0.5	-1.0	-0.8	nt	nt
CCOc1ccc(/C=N/NC(=O)c2ccccc2NC(=O)c2ccc(OC)cc2)cc1	-1.1	1.8	3.0	1.2	-0.4	106.3*	12.9	30.8*
CCN(CCn1cccn1)C(=O)CCc1nnc(-c2ccccc2)o1	-0.6	1.0	7.9	0.6	-0.5	1.2	nt	nt
CCCN(c1ccccc1C(=O)O)S(=O)(=O)c1ccc2c(c1)n(C)c(=O)n2C	0.0	1.1	-0.1	0.1	-1.0	1.3	nt	nt
CCOC(=O)C1=C(COC(=O)c2ccc(Cl)cc2[N+](=O)[O-])NC(=O)NC1C (stereo not drawn)	0.5	-1.0	-0.8	1.2	-1.0	-3.5	nt	nt
CO[C@H]1CC[C@@]2(C)[C@@H](CC[C@@H]3[C@@H]2CC[C@@]2(C)[C@H]3C[C@H](C(=O)N[C@@H](CCCN=C(N)N)C(=O)NCC(=O)N[C@@H](CC(=O)O)C(N)=O)O[C@]23CCCO3)C1	0.6	nt	nt	nt	nt	nt	nt	nt
O=c1c(-c2ccc(Cl)cc2)cnc2n1CCS2	-0.1	2.9	4.3	0.9	-1.1	115.9*	130.5*	52.6*
CC(C)(C)NC(=O)CSc1nnc(NC(=O)c2ccccc2Cl)s1	3.8	-0.2	4.5	0.6	-1.4	1.1	nt	nt
CCn1c(CNc2ccc(Cl)cc2)nnc1SCC#N	0.1	1.2	-3.4	-0.2	-1.5	120.3*	99.8*	47.5*
Cc1nc(SCC(=O)N2CCOCC2)c2c3c(sc2n1)CCC3	-0.5	-1.9	-0.2	-1.1	-1.1	-1.0	nt	nt
CC(C)(C)C(=O)Nc1cc2nn(-c3ccccc3)nc2cc1Cl	-4.6	-7.2	-16.2	-3.7	-3.0	nt	nt	nt
O=C(COC(=O)COc1ccccc1[N+](=O)[O-])Nc1ccccc1Br	0.3	3.1	1.5	-0.1	-0.9	8.5	nt	nt
CC(=O)Nc1sc2c(c1-c1nc3ccccc3s1)CCN(C(C)C)C2	0.9	nt	nt	nt	nt	172.0*	69.7*	nt
Cc1ccnc(SCC(=O)c2ccc(Br)cc2)c1C#N	2.2	4.6	7.3	1.1	0.3	125.5*	125.1*	92.5*
SMILES	DAX1 inh-1	hcDAF-12 act	hgDAF12 agonist	DAX1 inh-2	ssDAF12 agonist	AHR activator	AHR act confirm	PXR act counter
CCOc1ccccc1NC(=O)c1ccoc1C	0.2	-1.9	-0.3	-0.2	-1.4	80.9*	88.8*	12.9*
COC(=O)c1ccccc1C(=O)N1CCC(CCC(=O)NC2CC2)CC1	0.2	-0.8	-0.9	-0.7	-0.8	-0.3	nt	nt
CC(C)NCCCCOc1ccc(Br)cc1Cl	0.3	0.8	0.8	0.2	-1.2	1.4	nt	nt
CCCc1cc(=O)oc2cc(OCC(=O)NCc3cccs3)ccc12	-0.2	-1.7	-1.9	-0.5	-1.1	87.2*	44.6	43.8*
CCOC(=O)C(=CNc1ccc2c(c1)c1ccccc1n2CC)C(=O)OCC	2.2	-1.4	-1.5	-0.2	-1.4	9.9	nt	nt
COc1cccc(OC)c1C(=O)Nc1sc2c(c1C(N)=O)CCN(Cc1ccccc1)C2	0.0	-0.9	3.5	-1.1	-1.6	128.7*	85.3*	58.6*
CCN(CC)S(=O)(=O)c1ccc(C(=O)N(c2ccc(C)cc2)C2C=CS(=O)(=O)C2)cc1 (stereo not drawn)	0.6	-1.2	-2.2	-0.3	-1.2	-1.6	nt	nt
CC(C)c1ccc(NC(=O)CCN2C(=O)[C@@H]3Cc4ccccc4CN3C2=O)cc1	-0.9	-1.1	0.0	-1.2	-1.3	89.5*	0.6	96.6*
CCOc1ccccc1-c1nc(-c2ccc(NC(=O)c3ccc(Br)o3)cc2)no1	nt	-0.5	4.2	0.7	-0.8	123.1*	106.0*	18.6*
CNc1nc(CC(C)=O)ns1	0.4	-0.4	-0.8	-0.1	-1.1	20.3	nt	nt
O=C(O)C1CCCC2CN3CCc4c([nH]c5ccccc45)C3C(O)C21 (stereo not drawn)	1.8	0.2	3.5	-0.5	-0.2	10.8	nt	nt
O=C(c1ccccc1)c1c[nH]c(C(=O)NNc2ccccc2)c1	-0.5	-0.5	-1.3	-0.4	-1.1	-0.7	nt	nt
N=c1n(CC(=O)c2ccc(Br)cc2)c2ccccc2n1Cc1ccccc1	-0.3	-1.6	-1.9	-0.8	-0.9	124.2*	81.3*	46.4*
CCn1cc(Br)c(C(=O)Nc2ccc(Cl)cc2Cl)n1	0.2	1.4	1.3	0.2	1.0*	81.8*	126.5*	11.3*
